Values without a mark were called inactive.

The experiment is described as follows: A549 lung cancer cell viability effects, profiling panel, resazurin fluorescence, 24 h, PK04 Diversity Set (AID 1171). Further: test concentration not given here. The note with it: higher = more signal, called active from +8 up or from −8 down. Background: Resazurin is reduced to fluorescent resorufin, in cell work by metabolically active cells.
Consider `O=C1C2C=CC(C(O)Cc3ccccc3)N(n3cnnc3)C2C(=O)N1Cc1ccccc1` (stereo unspecified), for which the z-score was -1.29.
The result for `Cc1ccc(S[C@]2(C(=O)NCCCN(C)C)CC(=O)N(Cc3ccccc3C(F)(F)F)[C@@H]2c2ccc(CO)cc2)cc1` reads -0.515; that for `COc1cc(C(O)C2C=CC3C(=O)NC(=O)C3N2Nc2ccccn2)cc(OC)c1OC` (stereo unspecified), -0.706; that for `C=CCNC(=O)[C@H]1[C@@H]2C(=O)O[C@@H](c3ccccc3)[C@@H](c3ccccc3)N2[C@@H](c2ccccc2OCCO)[C@]12C(=O)Nc1ccc(C#CCC(C(=O)OC)C(=O)OC)cc12`, 0.545.
As for `COCCOC(=O)N1C(=O)[C@@]2(c3cc(C#CCNC(N)=O)ccc31)[C@H](C(=O)N1CCN(c3ncccn3)CC1)[C@H]1C(=O)O[C@H](c3ccccc3)[C@H](c3ccccc3)N1[C@@H]2c1ccc(OCCO)cc1`, the z-score is -0.465.
With `CCOC(=O)C[C@H]1[C@H](OC(=O)c2ccc(C(=O)c3ccccc3)cc2)[C@@H](NC(=O)c2ccc3ccccc3c2)c2cc(OCCCO)ccc2N1C(=O)Cc1ccc(OC)cc1` the figure was 0.0571; with `C[C@H]1NC(=O)[C@@]23C(=O)N[C@@H](Cc4ccccc4)C2[C@H](C)[C@@]2(C)O[C@H]2C3/C=C/C/C=C\CNC(=O)[C@@H]2CCCN2C1=O` (stereo partly specified), 0.437; with `C=C(CCCC)/C(=C/C[C@@H](OC(=O)c1ccncc1)c1ccc(OCCO)cc1)c1cc(C(=O)OC)ccc1OC`, 0.998.
Turning to `CN1C(=O)C2C=CC(C(O)c3ccc([N+](=O)[O-])cc3)N(N3CCCCC3)C2C1=O` (stereo unspecified), the z-score was -0.197.
Take `CC(C)C(=C=CC[C@H](O)c1ccc(OCCO)cc1)CCO`: the z-score is 1.05.
As to `C[C@H]1C2[C@H](Cc3ccccc3)NC(=O)[C@]23C(=O)N[C@H](Cc2ccccc2)C(=O)N2CCC[C@H]2C(=O)NC/C=C\C/C=C/C3[C@@H]2O[C@]12C` (stereo partly specified), the z-score was 0.559.
The result for `CN(C)CCCCCCNC(=O)[C@H]1C[C@H]2C(=O)N[C@@H](CCCCN)C(=O)N2[C@H]1c1cccc(OCCO)c1` reads -0.0439.
For `C=CCC(OC(C)=O)[C@@H]1[C@@H](N(Cc2cc3ccccc3o2)C(=O)c2cccc3ccccc23)c2cc(OCCCO)ccc2N1C(=O)c1ccc(-c2ccccc2)cc1` (stereo partly specified), the z-score is -0.808.
With `COC(=O)[C@@]1(Cc2ccc(OC)cc2)[C@H]2c3cc(C(=O)N4CCCC4)n(Cc4ccc(O)c(OC)c4)c3C[C@H]2CN1C(=O)c1ccccc1` the figure was -1.47; with `COC(=O)[C@@]1(Cc2ccc(OC)cc2)[C@H]2c3cc(C(=O)N4CCCC4)n(Cc4ccc(C)c(F)c4F)c3C[C@H]2CN1C(=O)c1ccccc1`, -0.268; with `C=CCOC(=O)[C@H]1[C@@H]2C(=O)O[C@@H](c3ccccc3)[C@@H](c3ccccc3)N2[C@@H](c2ccc(OCCOC(=O)[C@@H]3C[C@@H]4C(=O)N[C@@H](CCCCNC(C)=O)C(=O)N4[C@@H]3c3ccc(O)cc3)cc2)[C@]12C(=O)Nc1ccccc12`, -1.57.
Turning to `COC(=O)[C@@]1(Cc2ccc(OC)cc2)[C@H]2c3cc(C(=O)N(C)C)n(Cc4ccc(S(C)(=O)=O)cc4)c3C[C@H]2CN1C(=O)c1ccccc1`, the z-score was 0.0073.
Take `CC(C)=CCN[C@H](CO)c1ccccc1`: the z-score is -0.278.
With `COC(=O)[C@@]1(Cc2ccc(F)cc2)[C@H]2c3cc(C(=O)N4CCCC4)n(Cc4ccc(S(C)(=O)=O)cc4)c3C[C@H]2CN1C(=O)c1ccccc1` the figure was 0.039; with `COc1ccc(C#Cc2ccc3c(c2)[C@]2(C(=O)N3)[C@H](C(=O)Nc3nc4ccccc4s3)[C@H]3C(=O)O[C@H](c4ccccc4)[C@H](c4ccccc4)N3[C@@H]2c2ccc(O)cc2)cc1`, 0.279; with `[N-]=[N+]=Nc1ccccc1[C@H]1OC(c2ccc(OCCCO)cc2)=N[C@@]1(CCS(=O)(=O)c1ccccc1)C(N)=O`, 0.985.
Turning to `CC(C)c1ccc(NN2C(C(O)c3ccc(B(O)O)cc3)C=CC3C(=O)N(c4ccccc4)C(=O)C32)cc1` (stereo unspecified), the z-score was -0.212.
The result for `COC(=O)[C@@]1(Cc2ccc(F)cc2)[C@H]2c3cc(C(=O)N(C)C)n(Cc4ccccc4)c3C[C@H]2CN1C(=O)c1ccccc1` reads -0.631; that for `[N-]=[N+]=Nc1ccccc1[C@@H]1OC(c2ccc(OCCCO)cc2)=N[C@]1(Cc1ccccc1)C(=O)N1CCOCC1`, -1.56; that for `CN(C)C(=O)[C@]1(Cc2ccccc2N=[N+]=[N-])N=C(c2ccc(OCCCO)cc2)O[C@@H]1c1ccccc1N=[N+]=[N-]`, -2.16.
With `CC(C)NC(=O)[C@@]1(c2ccc([N+](=O)[O-])cc2)CC(=O)N(C2CCCCC2)[C@@H]1c1ccc(CO)cc1I` the figure was 0.465.
With `COCCOC(=O)N1C(=O)[C@@]2(c3cc(C#Cc4ccc(OC)cc4)ccc31)[C@H](c1ccc(OCCO)cc1)N1[C@H](c3ccccc3)[C@H](c3ccccc3)OC(=O)[C@H]1[C@@H]2C(=O)N1CCN(c2ncccn2)CC1` the figure was -0.0439; with `CCC[C@@H]1C[C@@]1(CCC)[C@@H](NC(=O)c1ccccc1)c1cccc(Cl)c1`, 0.908.
Regarding `[N-]=[N+]=Nc1ccccc1[C@H]1OC(c2ccc(OCCCO)cc2)=N[C@@]1(CCS(=O)(=O)c1ccccc1)C(=O)NCC(O)CO` (stereo partly specified), the z-score was 0.859.
Consider `O=C1N[C@@H](Cc2ccccc2)C(=O)N2[C@@H]1C[C@@H](C(=O)O)[C@H]2c1cccc(OCCO)c1`, for which the z-score is 2.99.
Take `COc1ccc([Si](C)(C)[C@@H]2[C@@H](CC(=O)N3CCC[C@H]3CO)O[C@]3(C(=O)N(c4ccccc4)c4ccccc43)[C@H]2C)cc1`: the z-score was 1.13.
For `CC(C)N1C(=O)C[C@@](C(=O)NCC(F)(F)F)(c2ccc([N+](=O)[O-])cc2)[C@H]1c1ccc(CO)cc1`, the z-score is 0.201.
With `CN1C(=O)C2C=CC(C(O)C#Cc3ccccc3)N(N3CCCCC3)C2C1=O` (stereo unspecified) the figure was -0.913.
On to `C=C(C)[C@@H]1CC=C(C(O)C2C=CC3C(=O)N(C)C(=O)C3N2Nc2ccccc2)CC1` (stereo partly specified), for which the z-score is 0.392.
On to `C=CCOC(=O)[C@@H]1[C@H]2C(=O)O[C@H](c3ccccc3)[C@H](c3ccccc3)N2[C@H](c2ccc(OCCOC(=O)[C@@H]3C[C@@H]4C(=O)NCC(=O)N4[C@@H]3c3ccc(O)cc3)cc2)[C@@]12C(=O)Nc1ccc(I)cc12`, for which the z-score was 0.994.
The result for `COC(=O)[C@@]1(Cc2ccc(OC)cc2)[C@H]2c3cc(C(=O)N(C)C)n(CCc4ccccn4)c3C[C@H]2CN1C(=O)c1ccccc1` reads -0.735.

The values above are taken from PubChem BioAssay.
